Where “and” joins values, the source holds several entries; their conditions need not be identical. Identical values can stand only once. Records with an inconclusive call do not appear. Where a structure was tested more than once in an assay, its records may differ in their call. Calls of active or inactive are those of the source. The calls were made as follows, unless noted: active = hit-call score of the fitted dose curve at least 0.9, where 1 is the maximum; inconclusive = response in the unintended direction; inactive = score below 0.9.
Columns and labels:
[1] = target: Estrogen receptor (Homo sapiens) (UniProt P03372); assay: ATG_ERa_TRANS: Attagene TRANS-FACTORIAL HepG2 Assay for human Estrogen Receptor alpha (ERa) (AID 2282970); settings: HepG2 Attagene TRANS ERa GAL4 reporter, mRNA
Outline: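 Human liver HepG2, transient transfection of multiple GAL4-UAS reporter units; TRANS format (exogenous NR-Gal4 chimera). 24 h dosing. Readout: reporter mRNA, RT-PCR, 6-FAM primer extension, HpaI digest, capillary electrophoresis. Positive direction vs DMSO.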

[2] = target: X-box-binding protein 1 (Homo sapiens) (UniProt P17861); assay: ATG_Xbp1_CIS: Attagene CIS-FACTORIAL HepG2 Assay for human X-box Binding Protein 1 (XBP1) (AID 2282972; active = hit-call score of the fitted dose curve at least 0.9, where 1 is the maximum; inactive = score below 0.9); settings: HepG2 XBP1 cis-element reporter, Attagene multiplex; actives raise or lower the signal
Outline: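 HepG2 cells transiently transfected with multiple cis-element reporter units report endogenous TF activity; 24 h exposure, then reporter mRNA measured by RT-PCR, 6-FAM labelling, HpaI digestion and capillary electrophoresis. Bidirectional fitting versus DMSO.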

[3] = ATG_M_19_TRANS: Attagene TRANS-FACTORIAL HepG2 Assay for M19 Transcription Factor (Internal Marker) (AID 2282974); settings: HepG2 Attagene TRANS-FACTORIAL M19 internal marker reporter
Outline: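 Reporter mRNA induction was measured in transfected HepG2 cells 24 h after dosing. Endpoint fitted upward relative to DMSO and serves as a background control within the multiplexed TRANS panel.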

[4] = ATG_GAL4_TRANS: Attagene TRANS-FACTORIAL HepG2 Assay for GAL4 (Internal Marker) (AID 2282976); settings: HepG2 Attagene TRANS GAL4 internal marker reporter
Outline: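 First, HepG2 cells were transfected with reporter units under GAL4-UAS control. Next, they were treated with chemical for 24 h. Finally, RNA was reverse-transcribed, PCR-amplified, FAM-labelled and resolved by capillary electrophoresis, with induction scored against DMSO.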

[5] = target: Glucocorticoid receptor (Homo sapiens) (UniProt P04150); assay: ATG_GR_TRANS: Attagene TRANS-FACTORIAL HepG2 Assay for human Glucocorticoid Receptor (GR) (AID 2282978); settings: HepG2 Attagene TRANS GR reporter, mRNA transcription;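 also: activators score as hits since higher reporter transcript over DMSO is fitted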
Outline: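 Reporter transcript levels, detected by fluorescence after RT-PCR and capillary electrophoresis, served as the endpoint. HepG2 cells bearing transfected GAL4-UAS reporters responsive to NR-GAL4 chimeras were incubated with compound 24 h; DMSO defined baseline.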

[6] = target: Bile acid receptor (Homo sapiens) (UniProt Q96RI1); assay: ATG_FXR_TRANS: Attagene TRANS-FACTORIAL HepG2 Assay for Farnesoid X Receptor (FXR) (AID 2282979); settings: HepG2 Attagene TRANS FXR-GAL4 reporter transcription;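 also: hits raise reporter mRNA above DMSO so AC50 marks FXR activation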
Outline: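 Transient transfection of HepG2 with multiplexed GAL4-UAS reporter units; exogenous FXR-GAL4 chimera. Dose 24 h → TriZol RNA → oligo(dT) RT → PCR, 6-FAM primer extension, HpaI cut → CE. Gain vs DMSO.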

[7] = target: Oxysterols receptor LXR-alpha (Homo sapiens) (UniProt Q13133); assay: ATG_LXRa_TRANS: Attagene TRANS-FACTORIAL HepG2 Assay for human Liver X Receptor alpha (LXRa) (AID 2282980); settings: HepG2 Attagene TRANS reporter, LXRa transactivation
Outline: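 Transfect HepG2 with GAL4-UAS multiplex reporter constructs (TRANS format, chimeric receptor-GAL4); treat 24 h; extract RNA, reverse-transcribe, PCR-amplify, FAM-label, HpaI-digest; resolve fragments by capillary electrophoresis. Upward response vs DMSO.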

[8] = ATG_M_06_TRANS: Attagene TRANS-FACTORIAL HepG2 Assay for M06 Transcription Factor (Internal Marker) (AID 2282983); settings: HepG2 Attagene TRANS M06 internal marker reporter
Outline: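 Transfect HepG2 with MRTUs → dose compounds 24 h → isolate RNA, oligo(dT) RT → PCR with reporter primers → 6-FAM primer extension → HpaI digest → CE fragment analysis. Positive direction vs DMSO.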

[9] = ATG_M_32_TRANS: Attagene TRANS-FACTORIAL HepG2 Assay for M32 Transcription Factor (Internal Marker) (AID 2282984); settings: HepG2 Attagene TRANS M32 internal marker reporter;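 also: transcript level of a background control reporter unit measured by RT-PCR and capillary electrophoresis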
Outline: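 HepG2 cells transiently transfected with multiple GAL4-UAS reporter transcription units, dosed for 24 hours; reporter mRNA quantified by RT-PCR, 6-FAM primer extension, HpaI digestion and capillary electrophoresis. Gain-of-signal fitted versus DMSO baseline; internal background-control marker.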

[10] = target: Nuclear receptor subfamily 4 group A member 2 (Homo sapiens) (UniProt P43354); assay: ATG_NURR1_TRANS: Attagene TRANS-FACTORIAL HepG2 Assay for human Nuclear Receptor Related Protein 1 (NURR1) (AID 2282985); settings: HepG2 Attagene TRANS reporter, mRNA readout
Outline: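 HepG2 cells transiently transfected with GAL4-UAS reporter units and chimeric NR-Gal4 constructs; chemical exposure 24 h. Reporter mRNA quantified by RT-PCR, fluorescent labelling and capillary electrophoresis; gain of signal fitted relative to DMSO baseline.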

[11] = target: Transcriptional activator Myb (Homo sapiens) (UniProt P10242); assay: ATG_Myb_CIS: Attagene CIS-FACTORIAL HepG2 Assay for human Myeloblastosis (Myb) Proto-Oncogene Transcription Factor (AID 2282986; active = hit-call score of the fitted dose curve at least 0.9, where 1 is the maximum; inactive = score below 0.9); settings: HepG2 Attagene CIS-FACTORIAL Myb reporter transcription; actives raise or lower the signal
Outline: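 Transiently transfected HepG2 cells, treated 24 h. Reporter mRNA quantified by RT-PCR/capillary electrophoresis; bidirectional fit relative to DMSO.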

[12] = target: Nuclear respiratory factor 1 (Homo sapiens) (UniProt Q16656); assay: ATG_NRF1_CIS: Attagene CIS-FACTORIAL HepG2 Assay for human Nuclear Respiratory Factor 1 (NRF1) Orphan Gene (AID 2282987; active = hit-call score of the fitted dose curve at least 0.9, where 1 is the maximum; inactive = score below 0.9); settings: HepG2 NRF1 cis-element reporter, Attagene multiplex; actives raise or lower the signal
Outline: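 Cells (HepG2, transient MRTU transfection) are exposed to compound for 24 h, then RNA isolated and reporter mRNA amplified and fluorescently labelled. Fragments are separated by capillary electrophoresis; signal change is fitted bidirectionally relative to DMSO.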

[13] = ATG_NFI_CIS: Attagene CIS-FACTORIAL HepG2 Assay for human Nuclear Factor I (NFI) (AID 2282989; active = hit-call score of the fitted dose curve at least 0.9, where 1 is the maximum; inactive = score below 0.9); settings: HepG2 cis-regulatory reporter, NFI response element transcription; actives raise or lower the signal
Outline: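 Cells: human liver HepG2, transiently transfected with promoter-regulated reporter transcription units. Exposure 24 h. Detection: fluorescent RT-PCR products separated by capillary electrophoresis, normalised to DMSO negative control.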

[14] = target: Myc proto-oncogene protein (Homo sapiens) (UniProt P01106); assay: ATG_Myc_CIS: Attagene CIS-FACTORIAL HepG2 Assay for human Myelocytomatosis (Myc) Proto-Oncogene Transcription Factor (AID 2282990; active = hit-call score of the fitted dose curve at least 0.9, where 1 is the maximum; inactive = score below 0.9); settings: HepG2, Attagene cis-reporter transcription factor activity; actives raise or lower the signal
Outline: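 Multiplexed cis-reporter transcription in HepG2 cells after 24 h chemical treatment. Reporter mRNA measured by RT-PCR and capillary electrophoresis fluorescence; activity fitted bidirectionally against DMSO control.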

[15] = target: Oxysterols receptor LXR-beta (Homo sapiens) (UniProt P55055); assay: ATG_LXRb_TRANS: Attagene TRANS-FACTORIAL HepG2 Assay for human Liver X Receptor beta (LXRb) (AID 2282981); settings: HepG2 Attagene TRANS GAL4-LXRb reporter, mRNA
Outline: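 HepG2 cells transiently transfected with multiple reporter transcription units carrying chimeric NR-Gal4 proteins acting on GAL4-UAS reporters; compound exposure 24 h. Reporter mRNA quantified by RT-PCR, 6-FAM labelling, HpaI digestion and capillary electrophoresis; gain of signal versus DMSO.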

[16] = target: Hepatocyte nuclear factor 4-alpha (Homo sapiens) (UniProt P41235); assay: ATG_HNF4a_TRANS: Attagene TRANS-FACTORIAL HepG2 Assay for human Hepatocyte Nuclear Factor 4 alpha (HNF4a) (AID 2282982); settings: HepG2 HNF4a transactivation reporter, mRNA readout
Outline: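 HepG2 cells transiently transfected with multiplexed GAL4-UAS reporter units responsive to chimeric NR-GAL4 proteins; compound exposure 24 h. Reporter mRNA quantified by RT-PCR, 6-FAM labelling, HpaI digestion and capillary electrophoresis; gain of signal versus DMSO baseline.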

[17] = target: Steroid hormone receptor ERR1 (Homo sapiens) (UniProt P11474); assay: ATG_ERRa_TRANS: Attagene TRANS-FACTORIAL HepG2 Assay for human Estrogen-Related Receptor alpha (ERRa) (AID 2282971); settings: HepG2 Attagene TRANS reporter, ERRa transactivation
Outline: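 Reporter transcript induction was quantified by RT-PCR and capillary electrophoresis of FAM-labelled, HpaI-cut products after 24 h treatment of HepG2 cells carrying transiently transfected GAL4-UAS reporter units and an exogenous ERRa-Gal4 fusion; activity scored as increase over DMSO.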

[18] = target: Estrogen-related receptor gamma (Homo sapiens) (UniProt P62508); assay: ATG_ERRg_TRANS: Attagene TRANS-FACTORIAL HepG2 Assay for human Estrogen-Related Receptor gamma (ERRg) (AID 2282977); settings: HepG2 Attagene TRANS reporter, ERRg transactivation;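 also: hits increase reporter signal over DMSO so potencies reflect activators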
Outline: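 HepG2 cells transiently transfected with multiplexed GAL4-UAS reporter units and chimeric NR-Gal4 constructs were exposed to test chemicals for 24 h. Reporter mRNA was measured by RT-PCR, 6-FAM primer extension, HpaI digestion and capillary electrophoresis; gain-of-signal versus DMSO.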

Measured: AC50

Bile acid receptor (Homo sapiens), sequence (Q96RI1 whole entry, looked up, the tested form may be a part): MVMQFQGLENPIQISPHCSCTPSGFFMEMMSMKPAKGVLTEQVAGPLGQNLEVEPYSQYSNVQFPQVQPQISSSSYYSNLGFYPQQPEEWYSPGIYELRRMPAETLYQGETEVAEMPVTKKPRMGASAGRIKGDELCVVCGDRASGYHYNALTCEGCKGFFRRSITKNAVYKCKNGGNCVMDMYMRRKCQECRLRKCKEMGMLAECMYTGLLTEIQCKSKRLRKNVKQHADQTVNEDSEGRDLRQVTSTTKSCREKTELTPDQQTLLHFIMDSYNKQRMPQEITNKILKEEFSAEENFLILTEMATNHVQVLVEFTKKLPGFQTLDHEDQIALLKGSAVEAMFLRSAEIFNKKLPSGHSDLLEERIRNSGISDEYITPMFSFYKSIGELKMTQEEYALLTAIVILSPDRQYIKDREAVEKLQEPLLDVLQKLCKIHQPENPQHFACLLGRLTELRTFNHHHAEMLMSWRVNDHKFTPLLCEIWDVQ
Nuclear receptor subfamily 4 group A member 2 (Homo sapiens), sequence (P43354 whole entry, looked up, the tested form may be a part): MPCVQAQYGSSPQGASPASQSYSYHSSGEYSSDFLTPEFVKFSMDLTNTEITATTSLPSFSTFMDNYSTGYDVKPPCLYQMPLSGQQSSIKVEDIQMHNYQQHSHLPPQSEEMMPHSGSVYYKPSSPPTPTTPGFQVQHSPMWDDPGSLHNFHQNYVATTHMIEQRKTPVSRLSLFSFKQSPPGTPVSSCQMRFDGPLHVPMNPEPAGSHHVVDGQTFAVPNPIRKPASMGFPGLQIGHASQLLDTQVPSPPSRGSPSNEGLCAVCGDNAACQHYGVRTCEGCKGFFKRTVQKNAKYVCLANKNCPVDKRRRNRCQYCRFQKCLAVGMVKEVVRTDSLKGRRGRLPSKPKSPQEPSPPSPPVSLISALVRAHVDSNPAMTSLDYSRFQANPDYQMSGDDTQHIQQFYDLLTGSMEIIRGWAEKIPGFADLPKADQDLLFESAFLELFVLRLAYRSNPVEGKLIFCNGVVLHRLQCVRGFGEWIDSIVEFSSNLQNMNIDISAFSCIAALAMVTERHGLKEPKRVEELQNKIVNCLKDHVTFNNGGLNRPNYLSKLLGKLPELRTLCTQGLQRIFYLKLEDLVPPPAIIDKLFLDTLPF
Estrogen receptor (Homo sapiens), sequence (P03372 whole entry, looked up, the tested form may be a part): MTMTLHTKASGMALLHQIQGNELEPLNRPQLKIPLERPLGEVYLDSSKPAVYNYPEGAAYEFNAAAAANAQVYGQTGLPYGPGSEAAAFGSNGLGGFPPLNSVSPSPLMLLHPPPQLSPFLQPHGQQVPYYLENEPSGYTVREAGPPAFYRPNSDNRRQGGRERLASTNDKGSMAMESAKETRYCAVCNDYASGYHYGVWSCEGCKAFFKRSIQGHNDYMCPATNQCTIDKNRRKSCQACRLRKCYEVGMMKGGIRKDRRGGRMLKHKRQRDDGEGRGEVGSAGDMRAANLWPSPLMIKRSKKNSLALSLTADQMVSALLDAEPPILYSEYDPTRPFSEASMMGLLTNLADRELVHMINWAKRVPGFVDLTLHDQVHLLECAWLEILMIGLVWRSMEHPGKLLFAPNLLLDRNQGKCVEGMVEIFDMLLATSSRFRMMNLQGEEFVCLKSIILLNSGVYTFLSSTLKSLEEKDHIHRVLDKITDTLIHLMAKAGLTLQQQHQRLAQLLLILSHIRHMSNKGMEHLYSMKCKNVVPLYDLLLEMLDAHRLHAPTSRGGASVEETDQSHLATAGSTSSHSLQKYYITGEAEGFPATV
Oxysterols receptor LXR-alpha (Homo sapiens), sequence (Q13133 whole entry, looked up, the tested form may be a part): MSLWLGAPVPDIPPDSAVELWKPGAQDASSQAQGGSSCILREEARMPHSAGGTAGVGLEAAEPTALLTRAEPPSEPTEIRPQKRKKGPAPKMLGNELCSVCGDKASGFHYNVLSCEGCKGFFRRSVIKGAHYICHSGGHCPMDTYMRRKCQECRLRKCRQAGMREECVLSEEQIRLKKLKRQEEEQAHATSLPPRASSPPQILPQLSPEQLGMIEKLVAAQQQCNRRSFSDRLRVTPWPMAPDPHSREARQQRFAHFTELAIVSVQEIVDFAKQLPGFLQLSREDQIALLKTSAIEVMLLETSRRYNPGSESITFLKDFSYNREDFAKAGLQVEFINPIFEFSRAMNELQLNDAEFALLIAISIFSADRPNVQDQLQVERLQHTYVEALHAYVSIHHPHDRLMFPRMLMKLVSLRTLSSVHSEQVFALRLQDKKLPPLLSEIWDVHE
Nuclear respiratory factor 1 (Homo sapiens), sequence (Q16656 whole entry, looked up, the tested form may be a part): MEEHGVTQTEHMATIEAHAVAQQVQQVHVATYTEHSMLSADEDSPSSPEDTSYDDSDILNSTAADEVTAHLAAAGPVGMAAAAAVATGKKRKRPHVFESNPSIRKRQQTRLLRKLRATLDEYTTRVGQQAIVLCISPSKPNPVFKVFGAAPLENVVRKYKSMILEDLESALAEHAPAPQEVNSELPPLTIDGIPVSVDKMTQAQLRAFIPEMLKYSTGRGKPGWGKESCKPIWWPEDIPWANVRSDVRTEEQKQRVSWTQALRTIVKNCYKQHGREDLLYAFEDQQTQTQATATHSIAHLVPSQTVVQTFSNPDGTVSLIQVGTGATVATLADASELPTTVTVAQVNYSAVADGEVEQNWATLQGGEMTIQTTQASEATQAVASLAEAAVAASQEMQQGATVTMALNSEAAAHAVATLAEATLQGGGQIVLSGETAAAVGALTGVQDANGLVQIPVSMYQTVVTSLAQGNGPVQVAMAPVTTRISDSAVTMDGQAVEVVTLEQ
Myc proto-oncogene protein (Homo sapiens), sequence (P01106 whole entry, looked up): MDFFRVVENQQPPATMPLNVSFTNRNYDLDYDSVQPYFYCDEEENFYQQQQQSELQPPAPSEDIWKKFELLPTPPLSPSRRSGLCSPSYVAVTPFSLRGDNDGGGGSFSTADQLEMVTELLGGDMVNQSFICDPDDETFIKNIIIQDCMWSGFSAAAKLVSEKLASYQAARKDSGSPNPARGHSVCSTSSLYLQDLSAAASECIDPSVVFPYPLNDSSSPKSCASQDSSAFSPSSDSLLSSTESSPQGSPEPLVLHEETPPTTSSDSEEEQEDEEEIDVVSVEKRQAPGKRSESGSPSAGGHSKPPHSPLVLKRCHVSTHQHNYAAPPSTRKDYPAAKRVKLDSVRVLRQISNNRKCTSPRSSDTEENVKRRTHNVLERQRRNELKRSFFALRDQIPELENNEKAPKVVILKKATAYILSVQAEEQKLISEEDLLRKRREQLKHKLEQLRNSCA
X-box-binding protein 1 (Homo sapiens), sequence (P17861 whole entry, looked up): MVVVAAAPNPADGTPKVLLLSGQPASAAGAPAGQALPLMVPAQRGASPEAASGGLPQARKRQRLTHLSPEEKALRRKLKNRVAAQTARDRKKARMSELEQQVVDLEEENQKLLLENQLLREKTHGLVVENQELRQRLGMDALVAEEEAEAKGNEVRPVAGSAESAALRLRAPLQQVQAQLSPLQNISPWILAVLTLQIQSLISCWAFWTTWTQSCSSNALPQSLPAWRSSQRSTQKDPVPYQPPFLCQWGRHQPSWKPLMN
Glucocorticoid receptor (Homo sapiens), sequence (P04150 whole entry, looked up, the tested form may be a part): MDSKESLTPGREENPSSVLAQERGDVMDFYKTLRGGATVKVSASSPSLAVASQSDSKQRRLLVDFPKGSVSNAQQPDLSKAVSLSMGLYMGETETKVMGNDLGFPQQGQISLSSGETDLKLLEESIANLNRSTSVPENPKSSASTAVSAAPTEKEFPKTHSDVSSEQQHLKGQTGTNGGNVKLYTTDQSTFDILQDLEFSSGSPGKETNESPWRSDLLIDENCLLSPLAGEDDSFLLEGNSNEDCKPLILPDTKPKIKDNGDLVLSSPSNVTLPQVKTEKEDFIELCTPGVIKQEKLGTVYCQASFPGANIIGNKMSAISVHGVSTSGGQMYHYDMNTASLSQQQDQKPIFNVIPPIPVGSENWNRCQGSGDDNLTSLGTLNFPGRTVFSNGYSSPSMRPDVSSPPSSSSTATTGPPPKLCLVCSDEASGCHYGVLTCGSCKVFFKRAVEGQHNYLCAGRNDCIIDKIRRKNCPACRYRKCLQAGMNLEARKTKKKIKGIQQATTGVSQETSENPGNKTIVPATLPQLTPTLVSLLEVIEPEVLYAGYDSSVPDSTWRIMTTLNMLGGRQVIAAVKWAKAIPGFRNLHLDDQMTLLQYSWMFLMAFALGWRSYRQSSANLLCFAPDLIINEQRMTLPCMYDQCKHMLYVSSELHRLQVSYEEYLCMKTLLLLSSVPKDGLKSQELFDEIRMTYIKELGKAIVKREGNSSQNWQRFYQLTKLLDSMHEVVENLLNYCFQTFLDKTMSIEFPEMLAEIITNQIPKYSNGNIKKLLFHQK
Transcriptional activator Myb (Homo sapiens), sequence (P10242 whole entry, looked up): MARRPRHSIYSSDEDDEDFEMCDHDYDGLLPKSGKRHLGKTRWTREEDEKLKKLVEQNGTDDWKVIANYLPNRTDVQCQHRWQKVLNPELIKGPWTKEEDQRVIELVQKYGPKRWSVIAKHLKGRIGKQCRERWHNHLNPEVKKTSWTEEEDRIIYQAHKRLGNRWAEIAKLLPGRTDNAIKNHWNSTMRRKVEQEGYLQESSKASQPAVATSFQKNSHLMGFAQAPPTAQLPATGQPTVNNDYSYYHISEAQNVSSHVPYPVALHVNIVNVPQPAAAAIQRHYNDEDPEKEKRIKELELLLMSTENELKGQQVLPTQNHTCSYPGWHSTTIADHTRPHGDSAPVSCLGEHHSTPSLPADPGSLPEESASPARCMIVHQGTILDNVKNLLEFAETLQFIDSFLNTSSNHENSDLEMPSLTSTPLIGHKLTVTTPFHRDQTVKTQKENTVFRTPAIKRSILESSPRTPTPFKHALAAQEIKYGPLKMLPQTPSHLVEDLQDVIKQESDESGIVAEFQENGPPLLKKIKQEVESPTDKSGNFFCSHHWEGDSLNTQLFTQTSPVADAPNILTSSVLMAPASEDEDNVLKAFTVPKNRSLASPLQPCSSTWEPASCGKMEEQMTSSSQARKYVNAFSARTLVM

CCN(CC)CC
not listed: [15] | [16] | [17] | [18]
inactive: all other assays above

CCCCCCCCCCCCCCCC(=O)OC
inactive: [1] | [2] | [3] | [4] | [15] | [9] | [11] | [12] | [13] | [14]

COC1=CC(=O)C[C@@H](C)[C@]12Oc1c(Cl)c(OC)cc(OC)c1C2=O
not listed: [2] | [3] | [4] | [8] | [17] | [18]
inactive: all other assays above

Cc1ccccc1OCC(=O)O
active: [11] 164 µM
not listed: [2] | [4] | [8] | [15] | [16] | [17] | [18]
inactive: all other assays above

O=CC(F)(F)C(F)(F)C(F)(F)F
not listed: [2] | [8] | [11] | [17] | [18]
inactive: all other assays above

Oc1c(Cl)ccc(Cl)c1Cl
inactive: [1] | [15] | [16] | [8] | [9] | [11] | [12] | [13] | [14]

c1cnc2c(c1)ccc1cccnc12
active: [2] 158 µM | [12] 4.62 µM and 6.45 µM
inactive: [17] | [2] | [3] | [18] | [5] | [7] | [15] | [8] | [10] | [11] | [13] | [14]

C=CC(C)(CCC=C(C)C)OC(C)=O (stereo not drawn)
not listed: [2] | [6] | [8] | [16] | [17] | [18]
inactive: all other assays above

COc1cc(OC)nc(NC(=O)NS(=O)(=O)Nc2ccccc2C(=O)N(C)C)n1
not listed: [3] | [4] | [7] | [8] | [9] | [17] | [18]
inactive: all other assays above

CCCCCCCCCCCC(=O)O
active: [2] 87 µM
inactive: [2] | [3] | [4] | [7] | [15] | [8] | [9] | [10] | [12] | [13] | [14]

Source: PubChem BioAssay (EPA / NIEHS)
